Laboratory results published in PubChem BioAssay (Tox21).
Records with an inconclusive call do not appear. Calls of active or inactive are those of the source. Unless noted, calls come from the whole dose curve.

Tests used:
[1] = Nuclear factor erythroid 2-related factor 2/antioxidant responsive element (Nrf2/ARE) small molecule agonists: qHTS cell viability counter screen in human keratinocytes (AID 1919968; active = well fitted curve in the direction sought with a large enough effect in the repeat runs; an effect the other way counts as inactive or inconclusive; note: nearly all actives have a fitted effect of over 55% in size)
Summary of the method: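 Stably transfected HaCaT (KeratinoSens), 1,500/well. Test agents in DMSO were applied for 23 h, 37 C/5% CO2. CellTiter-Fluor was incubated 1 h before the fluorescence read.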

[2] = Nuclear factor erythroid 2-related factor 2/antioxidant responsive element (Nrf2/ARE) small molecule agonists: luciferase reporter gene qHTS assay in human keratinocytes (AID 1919969); note: nearly all actives have a fitted effect of over 35% in size
[3] = biological target: Gonadotropin-releasing hormone receptor (Homo sapiens) (UniProt P30968); assay: Human gonadotropin-releasing hormone receptor (GnRHR) small molecule agonists, calcium flux assay in GnRHR-HEK293 cells (AID 1920063); note: nearly all actives have a fitted effect of over 35% in size
Summary of the method: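 Stable human GnRHR HEK293 line. 18 h plating, then calcium dye for 1 h at 37 C. Agonist-mode compound addition from DMSO stocks; fluorescence monitored 3 min.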

[4] = biological target: KiSS-1 receptor (Homo sapiens) (UniProt Q969F8); assay: Human kisspeptin (KISS1R) small molecule agonists, calcium flux assay in KISS1R-HEK293 cells (AID 1920064; active = well fitted curve in the direction sought with a large enough effect in the repeat runs; an effect the other way counts as inactive or inconclusive)
Summary of the method: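 After overnight (18 h) culture at 37 C/5% CO2, human KISS1R-HEK293 cells received calcium dye for 1 h, then test compound; emission at 540 nm (excitation 480 nm) was tracked for 3 min.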

[5] = G protein-coupled receptor (GPCR) small molecule agonists, calcium flux assay: HEK293 wild type cell line counter screen (AID 1920065)
Summary of the method: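 Following 18 h incubation at 37 C/5% CO2, plates got calcium dye for 1 h; compounds, ATP or DMSO were then pinned in and fluorescence followed kinetically (480/540 nm).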

[6] = p53 small molecule agonists, cell-based qHTS assay with human liver microsomes (AID 1963577);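 note: p53 response element beta-lactamase reporter cells with liver microsomes plus NADPH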
Summary of the method: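 16 h, 37 C exposure of p53RE-bla cells to compounds with human liver microsomes and NADPH (0.5 mg/mL final each); detection via LiveBLAzer mixture, 2 h dark at room temperature.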

[7] = p53 small molecule agonists, cell-based qHTS assay with rat liver microsomes (AID 1963578)
Summary of the method: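 With rat liver microsomes and NADPH present (0.5 mg/mL final each), p53RE-bla cells are treated with compound for 16 h at 37 C. LiveBLAzer detection mixture is then applied for 2 h at room temperature in the dark.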

[8] = p53 small molecule agonists, cell-based qHTS assay with human liver microsomes: qHTS cell viability counter screen (AID 1963579); note: nearly all actives have a fitted effect of over 45% in size
Summary of the method: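 In this multiplexed counter screen, the reporter plates were subsequently treated with CellTiter-Glo so that cell viability, reflected by luminescence, could be recorded for p53RE-bla cells dosed 16 h with compounds under microsomal activation (HLM and NADPH).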

[9] = p53 small molecule agonists, cell-based qHTS assay with rat liver microsomes: qHTS cell viability counter screen (AID 1963580); note: nearly all actives have a fitted effect of over 45% in size
Summary of the method: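 Cytotoxicity counter screen: intracellular ATP measured by CellTiter-Glo luminescence in the same wells as the beta-lactamase reporter read, on HCT-116 p53RE-bla cells exposed 16 h at 37 C to compounds with rat liver microsomes and NADPH, each 0.5 mg/mL final.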

[10] = p53 small molecule agonists, cell-based qHTS assay: qHTS cell viability counter screen (AID 1963581); note: nearly all actives have a fitted effect of over 45% in size
Summary of the method: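 qHTS counter screen: 16 h compound exposure at 37 C of p53RE-bla HCT-116 cells (4,000 per well, seeded 5 h prior), cell viability by ATP luminescence.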

[11] = p53 small molecule agonists, cell-based qHTS assay (AID 1963582; active = well fitted activation curve with a large enough effect in the signal ratio in the repeat runs, not every such curve was filed as active; the % refers to the signal ratio)
Summary of the method: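 Measured: fluorescence from cleaved LiveBLAzer substrate. System: p53RE-bla cells, 16 h compound treatment at 37 C, 2 h substrate step at room temperature.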

[12] = biological target: 5-hydroxytryptamine receptor 2A (Homo sapiens) (UniProt P28223); assay: 5-hydroxytryptamine receptor 2A (HTR2A) small molecule agonists, cell-based qHTS assay (AID 1963587); note: nearly all actives have a fitted effect of over 30% in size
Summary of the method: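 CHO cells stably expressing human HTR2A, plated 18 h, loaded with calcium dye 1 h at 37 C. Agonist mode: compounds added and intracellular calcium fluorescence recorded kinetically for 2 min at 1 sec intervals.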

[13] = biological target: Muscarinic acetylcholine receptor M1 (Homo sapiens) (UniProt P11229); assay: Cholinergic receptor muscarinic 1 (CHRM1) small molecule antagonists, cell-based qHTS assay (AID 1963588); note: nearly all actives have a fitted effect of over 40% in size
Summary of the method: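 Compounds were tested at 15 concentrations in three independent runs. Dye-loaded CHRM1-CHO cells were exposed 5 min at room temperature before stimulation by acetylcholine added at 50nM. Intracellular calcium was read kinetically on FDSS for 3 min.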

[14] = biological target: Muscarinic acetylcholine receptor M1 (Homo sapiens) (UniProt P11229); assay: Cholinergic receptor muscarinic 1 (CHRM1) small molecule agonists, cell-based qHTS assay (AID 1963589); note: nearly all actives have a fitted effect of over 35% in size
Summary of the method: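 Kinetic fluorescence (1 s intervals) of calcium-sensitive dye in human M1 CHO cells after compound addition; cells pre-incubated 18 h at 37 C/5% CO2 and dye-loaded 1 h.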

[15] = cAMP Responsive Elements (CRE) small molecule agonists, cell-based qHTS assay (AID 1963590)
Summary of the method: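 Test agents in DMSO were incubated 3 h at 37 C/5% CO2 with CRE-bla HEK 293T cells seeded 18 h earlier; LiveBLAzer B/G FRET substrate was added and read after 2 h at room temperature.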

[16] = cAMP Responsive Elements (CRE) small molecule antagonists, cell-based qHTS assay (AID 1963591; active = well fitted inhibition curve with a large enough effect in the signal ratio in the repeat runs, not every such curve was filed as active; the % refers to the signal ratio)
Summary of the method: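 Reporter line CRE-bla HEK 293T in dialyzed-FBS DMEM; cells preincubated 18 h, treated 3 h with compound plus NKH477 (0.25 uM final); LiveBLAzer FRET, 2 h RT.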

[17] = biological target: Beta-2 adrenergic receptor (Homo sapiens) (UniProt P07550); assay: Adrenergic beta2 receptor (ADRB2) small molecule antagonists, cell-based qHTS assay (AID 1963592); note: series mostly up to about 92 µM; nearly all actives have a fitted effect of over 50% in size
Summary of the method: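 Assay format: CHO-ADRB2 cells, 18-20hr seeding at 37C/5% CO2, then compound plus 1nM isoproterenol agonist mix for 0.5hr RT. Homogeneous time-resolved fluorescence cAMP detection after 1hr, expressed as 665/615 nm ratio.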

[18] = biological target: D(2) dopamine receptor (Homo sapiens) (UniProt P14416); assay: Dopamine D2 receptor (DRD2) small molecule agonists, cell-based qHTS assay (AID 1963594); note: nearly all actives have a fitted effect of over 35% in size
Summary of the method: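 HEK293 cells stably expressing human DRD2, pre-treated with PDE inhibitor Ro20-1724 (0.1 mM final) and compound 10 min at room temperature, then stimulated with NKH477 (200nM […]) for 30 min. cAMP read by HTRF (665/620 nm).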

[19] = biological target: D(2) dopamine receptor (Homo sapiens) (UniProt P14416); assay: Dopamine D2 receptor (DRD2) small molecule antagonists, cell-based qHTS assay (AID 1963595; active = well fitted inhibition curve with a large enough effect in the signal ratio in the repeat runs, with a control signal flat; the % refers to the signal ratio)
Summary of the method: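 Readout: HTRF cAMP, cAMP-d2 competing with cellular cAMP for anti-cAMP cryptate, read after 1 h. Cells: DRD2-HEK293. Conditions: 0.1 mM Ro20-1724, 12 nM quinpirole, 200 nM NKH477, 30 min RT.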

[20] = biological target: Beta-2 adrenergic receptor (Homo sapiens) (UniProt P07550); assay: Adrenergic beta2 receptor (ADRB2) small molecule agonists, cell-based qHTS assay (AID 1963593);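 note: CHO cells stably overexpressing human ADRB2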
Summary of the method: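 CHO cells stably over-expressing ADRB2 were plated overnight at 37C, then dosed with compounds plus a stimulation mix containing 100uM IBMX and 25uM Ro-20-1724 for 0.5hr at room temperature. cAMP was measured by HTRF competition, 1hr.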
% is set by controls: 0 for no effect and ±100 for the full control effect.

Beta-2 adrenergic receptor (Homo sapiens), sequence (P07550 whole entry, looked up): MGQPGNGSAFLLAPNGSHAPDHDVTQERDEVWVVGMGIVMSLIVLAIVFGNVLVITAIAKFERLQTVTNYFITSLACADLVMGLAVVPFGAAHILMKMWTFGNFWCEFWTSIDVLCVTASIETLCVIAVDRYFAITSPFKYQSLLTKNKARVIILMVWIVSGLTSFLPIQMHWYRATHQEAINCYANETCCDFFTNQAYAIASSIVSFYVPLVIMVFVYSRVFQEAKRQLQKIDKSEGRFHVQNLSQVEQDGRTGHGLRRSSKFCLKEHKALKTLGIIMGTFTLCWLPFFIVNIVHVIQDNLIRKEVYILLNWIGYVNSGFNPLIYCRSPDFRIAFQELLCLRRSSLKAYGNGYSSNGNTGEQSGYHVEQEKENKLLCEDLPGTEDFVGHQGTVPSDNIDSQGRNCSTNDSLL
5-hydroxytryptamine receptor 2A (Homo sapiens), sequence (P28223 whole entry, looked up): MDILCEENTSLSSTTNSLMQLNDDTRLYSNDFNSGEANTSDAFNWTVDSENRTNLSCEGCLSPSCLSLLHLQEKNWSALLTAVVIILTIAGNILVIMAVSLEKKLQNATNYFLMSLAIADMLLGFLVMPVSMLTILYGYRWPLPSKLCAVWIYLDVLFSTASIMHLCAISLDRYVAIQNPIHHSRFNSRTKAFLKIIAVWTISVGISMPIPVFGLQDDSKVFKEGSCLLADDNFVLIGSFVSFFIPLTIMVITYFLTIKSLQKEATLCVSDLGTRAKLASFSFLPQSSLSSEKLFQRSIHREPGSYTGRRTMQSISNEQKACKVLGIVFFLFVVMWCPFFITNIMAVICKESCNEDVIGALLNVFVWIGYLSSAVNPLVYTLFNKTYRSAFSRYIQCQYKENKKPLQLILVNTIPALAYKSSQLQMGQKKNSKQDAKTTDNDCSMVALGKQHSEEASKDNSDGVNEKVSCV
Gonadotropin-releasing hormone receptor (Homo sapiens), sequence (P30968 whole entry, looked up): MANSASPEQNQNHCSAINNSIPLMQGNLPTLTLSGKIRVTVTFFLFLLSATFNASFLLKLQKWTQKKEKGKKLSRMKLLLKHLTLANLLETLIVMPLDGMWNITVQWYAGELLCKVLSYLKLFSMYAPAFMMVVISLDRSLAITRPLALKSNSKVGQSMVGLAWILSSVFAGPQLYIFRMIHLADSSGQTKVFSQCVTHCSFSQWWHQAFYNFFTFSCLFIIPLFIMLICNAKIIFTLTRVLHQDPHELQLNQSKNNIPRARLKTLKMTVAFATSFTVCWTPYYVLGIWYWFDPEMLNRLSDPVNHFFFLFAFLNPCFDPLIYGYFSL
D(2) dopamine receptor (Homo sapiens), sequence (P14416 whole entry, looked up): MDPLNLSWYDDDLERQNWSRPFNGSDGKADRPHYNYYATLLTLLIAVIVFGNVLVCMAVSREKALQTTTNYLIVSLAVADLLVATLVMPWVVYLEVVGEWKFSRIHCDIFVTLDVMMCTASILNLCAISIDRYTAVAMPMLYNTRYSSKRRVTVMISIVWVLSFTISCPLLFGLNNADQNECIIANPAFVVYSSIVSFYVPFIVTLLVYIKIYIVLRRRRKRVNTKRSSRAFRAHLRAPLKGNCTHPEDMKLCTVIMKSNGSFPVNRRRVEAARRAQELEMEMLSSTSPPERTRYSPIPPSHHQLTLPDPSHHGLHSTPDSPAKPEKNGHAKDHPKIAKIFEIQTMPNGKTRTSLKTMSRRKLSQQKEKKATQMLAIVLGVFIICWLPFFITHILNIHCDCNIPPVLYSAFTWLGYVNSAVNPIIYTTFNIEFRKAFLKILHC
KiSS-1 receptor (Homo sapiens), sequence (Q969F8 whole entry, looked up): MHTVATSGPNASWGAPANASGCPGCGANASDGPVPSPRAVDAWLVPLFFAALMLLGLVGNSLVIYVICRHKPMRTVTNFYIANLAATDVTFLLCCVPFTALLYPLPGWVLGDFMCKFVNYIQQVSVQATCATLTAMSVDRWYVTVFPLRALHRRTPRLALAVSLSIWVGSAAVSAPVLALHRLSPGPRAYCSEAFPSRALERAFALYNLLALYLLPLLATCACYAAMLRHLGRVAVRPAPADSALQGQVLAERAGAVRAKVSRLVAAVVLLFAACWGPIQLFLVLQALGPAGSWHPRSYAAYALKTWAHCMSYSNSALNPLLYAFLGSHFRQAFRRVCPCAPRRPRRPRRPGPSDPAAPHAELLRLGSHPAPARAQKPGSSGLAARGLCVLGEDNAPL
Muscarinic acetylcholine receptor M1 (Homo sapiens), sequence (P11229 whole entry, looked up): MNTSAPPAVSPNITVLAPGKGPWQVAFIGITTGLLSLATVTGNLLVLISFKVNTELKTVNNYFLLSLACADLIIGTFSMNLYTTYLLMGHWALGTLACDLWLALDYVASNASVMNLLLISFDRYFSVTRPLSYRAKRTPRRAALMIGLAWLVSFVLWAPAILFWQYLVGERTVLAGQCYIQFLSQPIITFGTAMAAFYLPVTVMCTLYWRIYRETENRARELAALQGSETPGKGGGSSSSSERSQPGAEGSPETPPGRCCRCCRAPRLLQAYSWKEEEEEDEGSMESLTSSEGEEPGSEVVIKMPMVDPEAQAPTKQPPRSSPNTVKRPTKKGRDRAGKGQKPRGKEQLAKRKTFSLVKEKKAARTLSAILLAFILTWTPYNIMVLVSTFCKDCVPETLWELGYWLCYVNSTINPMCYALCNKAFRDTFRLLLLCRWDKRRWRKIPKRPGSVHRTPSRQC

C[C@@H](O)[C@H](N)C(=O)O
inactive: activity change, negative = cytotoxicity [1] 1.84% [at 19 µM] | activity, positive = activation [2] 1.15% [at 19 µM] | activity change [3] -1.37% [at 11.8 µM, stronger effect = higher value] | activation [4] -0.197% [at 15.8 µM] | activation [5] -0.289% [at 11.8 µM] | activation [6] 1.89% [at 13.5 µM] | activation [7] 3.27% [at 13.6 µM] | activity change, negative = cytotoxicity [8] 12.8% [at 13.5 µM] | activity change, negative = cytotoxicity [9] -1.12% [at 13.5 µM] | activity change, negative = cytotoxicity [10] 3.28% [at 13.5 µM] | activation [11] -0.75% [at 13.5 µM] | activation [12] 1.14% [at 15.9 µM] | activity, negative = inhibition [13] -1.65% [at 12.6 µM] | activation [14] -0.0423% [at 15.8 µM] | activation [15] -0.0351% [at 19 µM] | activity change, negative = inhibition [16] 5.26% [at 18.9 µM] | activity change, negative = inhibition [17] 2.52% [at 19 µM] | activation [18] 17.6% [at 19 µM] | activity change, negative = inhibition [19] -2.84% [at 18.9 µM]

Brc1ccc(-c2ccccc2)cc1
inactive: Potency [1] | Potency [2] | Potency [3] | outcome [4] | outcome [5] | Potency [6] | Potency [7] | Potency [8] | Potency [9] | Potency [10] | Potency [11] | Potency [12] | Potency [13] | Potency [14] | Potency [15] | Potency [16] | Potency [17] | Potency [20] | Potency [18] | Potency [19]

Cc1ccco1
inactive: Potency [1] | Potency [2] | Potency [3] | outcome [4] | outcome [5] | Potency [6] | Potency [7] | Potency [8] | Potency [9] | Potency [10] | Potency [11] | Potency [12] | Potency [13] | Potency [14] | Potency [15] | Potency [16] | Potency [17] | Potency [18] | Potency [19]

Cc1cscn1
inactive: Potency [1] | Potency [2] | Potency [3] | outcome [4] | outcome [5] | Potency [6] | Potency [7] | Potency [8] | Potency [9] | Potency [10] | Potency [11] | Potency [12] | Potency [13] | Potency [14] | Potency [15] | Potency [17] | Potency [18] | Potency [19]

CC(C)(C)C(=O)Oc1ccc(S(=O)(=O)Nc2ccccc2C(=O)NCC(=O)O)cc1
inactive: Potency [1] | Potency [2] | Potency [3] | outcome [4] | outcome [5] | Potency [6] | Potency [7] | Potency [8] | Potency [9] | Potency [10] | Potency [11] | Potency [12] | Potency [13] | Potency [14] | Potency [15] | Potency [16] | Potency [17] | Potency [20] | Potency [18] | Potency [19]

CC(C)NCC(O)COc1ccc(COCCOC(C)C)cc1 (stereo unspecified)
inactive: Potency [1] | Potency [2] | Potency [3] | outcome [4] | outcome [5] | Potency [6] | Potency [7] | Potency [8] | Potency [9] | Potency [10] | Potency [11] | Potency [12] | Potency [13] | Potency [14] | Potency [15] | Potency [16] | Potency [19]

Nc1nc(-c2ccc([N+](=O)[O-])cc2)cs1
inactive: Potency [1] | Potency [2] | Potency [3] | outcome [4] | outcome [5] | Potency [6] | Potency [7] | Potency [8] | Potency [9] | Potency [10] | Potency [11] | Potency [12] | Potency [13] | Potency [14] | Potency [15] | Potency [16] | Potency [17] | Potency [20] | Potency [18] | Potency [19]

CC(=O)N(CC(O)CN(C(C)=O)c1c(I)c(C(=O)NCC(O)CO)c(I)c(C(=O)NCC(O)CO)c1I)c1c(I)c(C(=O)NCC(O)CO)c(I)c(C(=O)NCC(O)CO)c1I (stereo unspecified)
inactive: Potency [1] | Potency [2] | Potency [3] | outcome [4] | outcome [5] | Potency [6] | Potency [7] | Potency [8] | Potency [9] | Potency [10] | Potency [11] | Potency [12] | Potency [13] | Potency [14] | Potency [16] | Potency [17] | Potency [20] | Potency [18] | Potency [19]

CCCCCC(=O)OCCc1ccccc1
inactive: Potency [1] | Potency [2] | Potency [3] | outcome [4] | outcome [5] | Potency [6] | Potency [7] | Potency [8] | Potency [9] | Potency [10] | Potency [11] | Potency [12] | Potency [13] | Potency [14] | Potency [15] | Potency [17] | Potency [19]

CC1(C)CC(N)CC(C)(C)N1
inactive: Potency [1] | Potency [2] | Potency [3] | outcome [4] | outcome [5] | Potency [6] | Potency [7] | Potency [8] | Potency [9] | Potency [10] | Potency [11] | Potency [12] | Potency [13] | Potency [14] | Potency [15] | Potency [17] | Potency [18] | Potency [19]

c1ccc2c(CC3=NCCN3)cccc2c1
inactive: Potency [1] | Potency [2] | Potency [3] | outcome [4] | outcome [5] | Potency [6] | Potency [7] | Potency [8] | Potency [9] | Potency [10] | Potency [11] | Potency [12] | Potency [14] | Potency [15] | Potency [16] | Potency [17] | Potency [20] | Potency [18] | Potency [19]
